AMA1 RON2 block = disrupts binding of P. falciparum AMA1 to RON2; AID 720542; 0.2% of 360,000 active; Potency, µM (series often up to 58.2 µM), for inactives: at the top dose activity change, negative = inhibition, usual class: inhibitors; AlphaScreen AMA1-biotinylated RON2 peptide binding;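 note: 0% = vehicle wells and -100% = peptide control; nearly all actives have a fitted effect of over 45% in size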
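AMA1 (3D7) with his tag at 25 nM final met compounds first, then biotinylated RON2 peptide at 25 nM; detection used donor plus acceptor beads, 10 µg/mL apiece, read by AlphaScreen after 30 min at room temperature.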
AmpC inh no detg = blocks E. coli AmpC beta-lactamase in detergent-free assay | P00811 | AmpC nitrocefin hydrolysis, absorbance 480 nm, 0.0001% Triton | Potency, µM (titrated, usually from 57.1 µM), for inactives: at the highest dose activity change, negative = inhibition, actives largely listed as inhibitors | 0.52% of 330,000 active | AID 485341;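 note: plate controls were no compound for no effect and no enzyme for full effect; nearly all actives have a fitted effect of over 20% in size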
Target sequence (P00811 whole entry, looked up): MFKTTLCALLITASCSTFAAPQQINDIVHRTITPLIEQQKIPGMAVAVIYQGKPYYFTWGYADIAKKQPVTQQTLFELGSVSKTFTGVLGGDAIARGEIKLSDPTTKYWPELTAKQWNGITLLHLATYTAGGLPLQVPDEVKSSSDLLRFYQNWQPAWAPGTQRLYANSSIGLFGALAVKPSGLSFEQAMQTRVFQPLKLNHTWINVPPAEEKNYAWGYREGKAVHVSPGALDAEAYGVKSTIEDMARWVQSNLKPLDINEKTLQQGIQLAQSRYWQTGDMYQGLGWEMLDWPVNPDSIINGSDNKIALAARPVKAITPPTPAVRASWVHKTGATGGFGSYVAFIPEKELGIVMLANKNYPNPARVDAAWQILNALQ
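20 mM phosphate pH 7.0 + 0.01% (detergent screen) or 0.0001% Triton X-100; 5.3 nM AmpC reagent; cpd preinc 15 min RT; nitrocefin (800 uM stock) to start; A480 q20 s × 4 min; Activity was normalised to no-enzyme and no-compound control wells.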
HCV inh = blocks hepatitis C virus; Huh7.5.1 HCVcc-Cre infection, luciferase reporter, 44 h; Potency, µM (top dose mostly 41.8 µM), without a hit: at the highest dose activity change, negative = inhibition, usual class: inhibitors; 3.4% of 340,000 active; AID 651820
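Seed cells (1,000/well) for 4 h; treat with compound and infect with HCVcc-Cre, moi about 0.5. Incubate 44 h, then detect luciferase activity.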
AmpC inh detg = blocks E. coli AmpC beta-lactamase in detergent assay. P00811. Potency, µM (top dose mostly 114 µM), inactives show at the highest dose activity change, negative = inhibition, usual class: inhibitors. 0.041% of 370,000 active. AmpC hydrolysis of nitrocefin, absorbance 480 nm, 0.01% Triton. AID 485294;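 note: 0% = no-compound wells and -100% = no-enzyme wells; nearly all actives have a fitted effect of over 25% in size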
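20 mM phosphate pH 7.0 + 0.01% (detergent screen) or 0.0001% Triton X-100; 5.3 nM AmpC reagent; cpd preinc 15 min RT; nitrocefin (800 uM stock) to start; A480 q20 s × 4 min; Activity was normalised to no-enzyme and no-compound control wells.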
Pf growth 96h = P. falciparum growth inhibition at 96 hours. 6.9% of 320,000 active. P. falciparum luciferase reporter growth, 96 h. Potency, µM (titrated, usually from 28.7 µM), for inactives: top-dose activity change, negative = inhibition, most hits filed as inhibitors
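Cell-based qHTS: luciferase-tagged P. falciparum in erythrocytes (2% hematocrit, 0.05% parasitemia final) incubated with compounds for 96 hours, 37 C, 5% CO2; luciferase detection reagent then added and luminescence measured.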
Pf growth 48h = inhibits P. falciparum growth in the first generation, 48 h; P. falciparum luciferase growth in erythrocytes, 48 h; Potency, µM (titrated, usually from 28.7 µM), without a hit: at the highest dose activity change, negative = inhibition, hits mostly inhibitors; 5.9% of 310,000 active
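First compound was added to culture medium, then infected red cells at 0.1% parasitemia and 2% hematocrit (final). After incubation at 37 C under 5% CO2, luciferase detection reagent was dispensed and light output recorded.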
Numbers without * were called inactive; i = inactive; ? = inconclusive; nt = not tested or not shown; [ ] = another dose, or the depositor's remark. Hits are enriched below; roughly 11% of the tested compounds scored in any of these assays. Calls come from the whole dose curve; as a rule, active = well fitted curve in the direction sought with a large enough effect; inconclusive = small, poorly fitted or top-dose-only effect, or another doubt; inactive = no such curve, though single readings can be large; an effect the other way counts as inactive or inconclusive. Unless noted, % is set by controls: 0 for no effect and ±100 for the full control effect; potency is the fitted concentration of half-maximal effect.

SMILES	AMA1 RON2 block	AmpC inh no detg	HCV inh	AmpC inh detg	Pf growth 96h	Pf growth 48h
Cc1cc(NC(=O)c2cccc(S(=O)(=O)N3CCCCCC3)c2)n(-c2ccccn2)n1	-6%	-19%	7%	-2%	-8%	16%
CCOc1ccccc1O[C@@H](c1ccccc1)[C@@H]1CNCCO1	nt	nt	nt	nt	13µM*	?
COc1ccc(CNC(=O)CSc2nc3ccsc3c(=O)n2Cc2ccccc2Cl)cc1	nt	nt	nt	2%	nt	nt
O=C(OCC(=O)N1CCN(C(=O)c2ccco2)CC1)c1ccccc1OCc1ccccc1	0%	57%	31%	-7%	12µM*	-8%
Cc1nc2ncnn2c(N2CCC(C(=O)NC3CCCC3)CC2)c1Cc1ccccc1	18%	9%	?	-6%	45%	15µM*
Nc1nc2c(s1)COc1ccccc1-2	15%	-17%	-8%	6%	31%	42%
c1ccc(CCSc2ncnc3nc[nH]c23)cc1	21%	-12%	13µM*	-10%	43%	75%
CCc1ccc(S(=O)(=O)c2nnn(-c3ccc(F)cc3)c2N)cc1	nt	nt	nt	13%	nt	nt
O=C(COc1cc(F)ccc1[N+](=O)[O-])Nc1cc(S(=O)(=O)N2CCCC2)ccc1Cl	10%	-42%	14µM*	-14%	?	2%
CCOc1ccc2[nH]c3c(NCCCOC)ncnc3c2c1	-18%	4%	-24%	4%	?	nt
O=C(Nc1ccc(Cl)c(C(F)(F)F)c1)c1ccncc1	8%	-7%	-22%	-6%	-7%	-9%
COc1ccc(-c2cc(C(=O)Oc3cccc(C)c3C)c3ccccc3n2)cc1	nt	nt	nt	5%	nt	nt
CCOC(=O)c1cnc2ccccc2c1Nc1ccc2c(c1)OCCO2	?	40%	?	-2%	-1%	4.1µM*
O=C1CC(N(CCc2ccccc2)C(=S)Nc2ccccc2)C(=O)N1c1ccccc1 (stereo not drawn)	9%	-16%	-25%	-10%	3.3µM*	?
CC(C(=O)N1CCCCC1)N1CCN(S(=O)(=O)c2ccc(Cl)cc2)CC1 (stereo not drawn)	?	16%	13%	-9%	?	?
O=C(NC(Cc1c[nH]c2ccccc12)C(=O)O)/C(=C\c1ccccc1)NC(=O)c1ccccc1 (stereo not drawn)	2%	-25%	10%	-3%	10µM*	10%
CC(NS(=O)(=O)c1ccccc1)C(=O)Nc1ccc2c(c1)OCCO2 (stereo not drawn)	18%	-13%	0%	5%	7.4µM*	14%
CC1=C(C(=O)OC2CCCCCCC2)C(c2cc3c(cc2Br)OCO3)CC(=O)N1 (stereo not drawn)	-19%	-18%	?	-10%	nt	10µM*
Cc1ccc(CNC(=O)c2ccc(N3CCC4(CC3)CC(c3cccc(Br)c3)=NO4)c(NC(=O)c3ccccc3)c2)cc1	5%	-51%	?	-13%	?	9.3µM*
Cc1oc(-c2ccccc2Cl)nc1CS(=O)(=O)CC(=O)NCc1ccc(F)cc1	nt	nt	nt	5%	nt	nt
COc1cc2c(cc1OC)C(COc1ccc(F)cc1)N(C(=O)c1ccco1)CC2 (stereo not drawn)	-13%	81%	2%	-2%	?	12µM*
Cc1ccc(OCCCCn2c(CCNC(=O)C(C)(C)C)nc3ccccc32)cc1	nt	nt	nt	0%	nt	nt
Cc1ccc(CNC(=O)CCCn2c(=O)c3ccccc3n(CC(=O)Nc3ccc(C)cc3)c2=O)cc1	nt	nt	nt	14%	nt	nt
CN1CCN(CCCNC(=O)c2ccc(Cn3c(=S)[nH]c4ccc(Br)cc4c3=O)cc2)CC1	18%	58%	7.9µM*	-10%	1%	?
CCOc1ccc2[nH]c3c(NCCN(CC)CC)ncnc3c2c1	6%	-9%	-2%	-5%	2.1µM*	2.3µM*
SMILES	AMA1 RON2 block	AmpC inh no detg	HCV inh	AmpC inh detg	Pf growth 96h	Pf growth 48h
COc1cccc(C(=O)N(Cc2sccc2C)C2CCS(=O)(=O)C2)c1 (stereo not drawn)	nt	nt	nt	20%	nt	nt
O=C(CSc1nc(=O)n(Cc2ccco2)c2c1CCC2)Nc1ccccc1C(F)(F)F	nt	nt	nt	-2%	nt	nt
CCOC(=O)Cn1c(S(=O)(=O)Cc2ccc(F)cc2)nc(-c2ccccc2)c1-c1ccccc1	-17%	-3%	?	?	9.3µM*	13µM*
OC(CN1CCCCC1)Cn1c2ccccc2c2cc(Br)ccc21 (stereo not drawn)	5%	40%	?	2%	9.3µM*	12µM*
C[C@]12CC(O)C3C(CCC4=CC(=O)CC[C@@]43C)C1CCC2c1csc(-c2ccccc2)n1 (stereo partly drawn)	-5%	-19%	?	3%	?	5.2µM*
O=C(C1=C[C@H](C2CC2)C[C@H](OCCCCO)O1)N1CCN(Cc2ccc3c(c2)OCO3)CC1	6%	148%	-15%	7%	?	?
OCCC1CN(Cc2cccc3nccnc23)CCN1C1CCCC1 (stereo not drawn)	-2%	-16%	9%	6%	13µM*	15%
CC(=O)N1c2ccc(S(=O)(=O)N3CCC(C(=O)NC4CCC(C)CC4)CC3)cc2CC1C (stereo not drawn)	-9%	103%	-14%	-7%	5.2µM*	?
COc1cccc(C(=O)Nc2ccccc2-c2nnc(-c3ccc(C(C)(C)C)cc3)o2)c1	nt	nt	nt	-2%	nt	nt
CCN(CC)S(=O)(=O)c1ccc2c(c1)N(CC(=O)Nc1c(C)cccc1C)C(=O)C1CCCN21 (stereo not drawn)	nt	nt	nt	21%	nt	nt
Cc1ccccc1NC(=O)Cn1c(=O)n(CCCCCC(=O)NCc2ccc3c(c2)OCO3)c(=O)c2sccc21	nt	nt	nt	24%	nt	nt
CCOC(=O)n1c(=O)n(C)c2ccc(Cl)cc21	-6%	5%	3.2µM*	-5%	22%	36%
Cc1cc(C(=O)CSc2nncs2)c(C)n1Cc1ccco1	22µM*	-24%	?	7%	219%	0%
O=C(O)c1ccc(S(=O)(=O)N2CCc3ccccc3C2)cc1	-5%	-6%	14%	3%	9.3µM*	-9%
O=C(N/N=C/c1coc2ccccc2c1=O)c1cccc([N+](=O)[O-])c1	27%	-14%	8%	0%	5.9µM*	-3%
CCc1ccc2c(c1)c(=O)c(C(=O)c1ccccc1)cn2CC(=O)Nc1ccc(C)c(Cl)c1	nt	nt	nt	-4%	nt	nt
CC(C)CCN(Cc1ccco1)C(=O)c1cc2c(s1)-c1ccccc1OC2	nt	nt	nt	-11%	nt	nt
CCc1ccc(NC(=O)CC2C(=O)N(c3cccc(OC)c3)C(=O)N2Cc2ccco2)cc1 (stereo not drawn)	nt	nt	nt	15%	nt	nt
C=CCn1c(SCC(=O)c2c(N)n(C3CC3)c(=O)[nH]c2=O)nnc1-c1ccc(OC)cc1	-5%	3%	?	-14%	?	?
CCN(CC)S(=O)(=O)c1cccc(NC(=S)NC(=O)/C=C/c2ccc(S(=O)(=O)N3CCOCC3)cc2)c1	-14%	-24%	-5%	?	4.7µM*	?
C/C(=C\C(=O)c1ccc(C)cc1)Nc1cccc(O)c1	-7%	-22%	13µM*	1%	145%	398%

Screening results (PubChem BioAssay)
